The supplement of paper PMC10338343
± gives the standard deviation.

What follows are sequences tested on MILI (PIWIL2) piRISC loaded with L1MC piRNA (26 nt) (assay: pre-steady-state target cleavage rate (min^-1); guide: L1MC piRNA 5'p-UAACUAAAUACUAUGCAAGCUGUAGG; MIWI and MILI are mouse PIWI proteins and EfPiwi is from a freshwater sponge; tags in brackets are library labels; higher = faster piRNA-guided slicing of the target). Conditions: auxiliary factor: 500 nM mouse GTSF1.
In short: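 Three pooled Cleave-'n-Seq trials supplied the data, with k3 capped at 0.0001 min^-1. In each, […] transcribed, DNA-blocked target RNA library and 1 nM active affinity-purified piRISC with one synthetic guide reacted in HEPES–potassium acetate buffer at 33 °C for 0–8 or 0–960 min, with or without 500 nM GTSF1 partner protein. Uncleaved targets were sequenced and normalised to depth and to weakly complementary targets. A burst-and-steady-state fit provided the pre-steady-state cleavage rate.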
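Further: 1 nM active piRISC with 0.1 nM target library at 33 °C single turnover.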

| Sequence | pre-steady-state target cleavage rate |
| --- | --- |
| UCCUGGAUCAGCUUGCUUAGUAUUUUCAAA | 0.0126 ± 0.0057 |
| UCCUGGAUCAGCUUGCAUAGUAAAUAGAAA | 0.0183 ± 0.0078 |
| UCCUGGAUGUGCUUGCAUAGUAUUAAGUAA | 0.015 ± 0.0059 |
| UCCUGGAUCAGGUUCCAUAGUAUUUAGUUA | 0.00709 ± 0.004 |
| UCCUGCUACACGAUGCAUAGUAUUUACAAA | 0.0504 ± 0.02 |
| UCCUGGAACUCGUUGCAUAGUAUUUUCAAA | 0.0397 ± 0.011 |
| UCCUGGAUGUCCUUGCUAAGUAUUUAGUAA | 0.0128 ± 0.006 |
| UCCUGGAUGUCGAUCCAUAGUAUUUAGUUA | 0.00686 ± 0.0039 |
| UCCUGGUAGAGCUUGCAUACUAUUUAGUUA | 0.0467 ± 0.011 |
| UCCUGGAUCAGCUUGCAUAGUAUUAUGAAA | 0.0664 ± 0.016 |
| UCCUGGAUGAGCUUGCAUAGUAUUUGUUA | 0.118 ± 0.028 |
| UCCUGGAUCAGCUUGCAUAGAAUUUACAAA | 0.00722 ± 0.0036 |
| UCCUGCUACAGCUUGCAAAGUAUUUUCAAA | 0.0624 ± 0.02 |
| UCCUGGAUGUCCUUGCUUAGUAUUUACUUA | 0.0556 ± 0.015 |
| UCCUGGAUGUCGUAGCAUAGUAUUUAGUAA | 0.0538 ± 0.01 |
| UCCUGGAACAGGUUGCAUAGUAUUUACUUA | 0.0532 ± 0.012 |
| UCCUGCUACAGCUUCCAUAGUUUUUAGUUA | 0.0226 ± 0.01 |
| UCCUGGAUGUCGAUGAAUAGUAUUUAGUUA | 0.00887 ± 0.0033 |
| UCCUGGAUGUCCUUGCAUUGUAUUUUGUUA | 0.0388 ± 0.013 |

| Sequence | pre-steady-state target cleavage rate |
| --- | --- |
| UCCUGGAUCAGCUUGCAUAGUAUUAUGUAA | 0.00562 ± 0.0035 |
| UCCUGGAUGUCGAUGCAUAGUUUUAAGUUA | 0.00654 ± 0.0039 |
| UCCUGGAUGUCCUUGCAUAGUAUUUGUUA | 0.0123 ± 0.0057 |
| UCCUGGAUGAGCUUGCAUAGUUUAUAGUUA | 0.0127 ± 0.0052 |
| UCCUGGUACAGCUUGCAUAGUAUAAUGAAA | 0.0203 ± 0.0077 |
| UCCUCCUACAGCUUGCAUAGUUAAUACAAA | 0.014 ± 0.0056 |
| UCCUGGAUGUGCUUGCAUAGUAUAUAGUAA | 0.0253 ± 0.0079 |
| UCCUGGAUCACCUUGCAUAGUAUUUUCAAA | 0.0586 ± 0.021 |
| UCCUGGAUGUCGAAGCAUAGUAUAUAGUAA | 0.012 ± 0.0042 |
| UCCUGGAACAGCUUGCAUAGAUUUUAGUAA | 0.0259 ± 0.0091 |
| UCCUGGAUCAGCUUGCAUAGAUAUUAGUUA | 0.00566 ± 0.0036 |
| UCCUGGAUGUCGAAGCAUAGUAUUUCAGUUA | 0.0176 ± 0.0068 |
| UCCUCCUACAGCUUGCAUAGAAUUUACUUA | 0.0813 ± 0.022 |
| UCCUGGAACAGCUUGGAUAGUAUUUACUUA | 0.0413 ± 0.012 |
| UCCUGGAUGAGCUUGCAUAGUAUUCUAGUUA | 0.165 ± 0.029 |
| UCCUGGAUGAGCUUGCAUAGUAUUUUCAAA | 0.00959 ± 0.0061 |
| UCCUGGAUGUCCUUGCUAUGUAUUUAGUUA | 0.00552 ± 0.0044 |
| UCCUGCUACACGUUGCAUAGUAUUUAGAAA | 0.0396 ± 0.013 |
| UCCUGGUACAGCUAGCAUAGUAUUUACAAA | 0.0365 ± 0.012 |
